NR2F2 inh: NR2F2 transcriptional activity inhibitors, primary screen, cell-based, luciferase reporter, HEK293T, luminescence; COUP transcription factor 2 (Homo sapiens), P24468; HEK293T NGFI-A luciferase reporter; inhibition, % at 8.6 µM; 370,000 compounds, 0.7% hits; AID 686940, 2013;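 active = inhibition above a per-plate cutoff, mean inhibition of test wells between control levels plus 3 SD, cut at about 38% in these data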;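 also: cells cotransfected with COUP-TFII expression vector driving the NGFI-A reporter; 0% = median of COUP-TF2 test wells and 100% = reporter-only cells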
SRC3 inh: SRC3 coactivator transcriptional activity inhibitors, primary screen, cell-based, luminescence. HEK293 GAL4-SRC3 luciferase reporter. inhibition, % at 3.6 µM. 360,000 compounds, 0.17% hits;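 active = inhibition above a per-campaign cutoff, the mean of all compounds plus 3 SD, cut at about 60% in these data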;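 also: 0% = DMSO-treated cells and 100% = gossypol-treated cells at 36 µM; higher means less SRC3-driven luciferase light from the GAL4 reporter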
NR5A2 inv ag: LRH-1 (NR5A2) inverse agonists, primary screen, cell-based, luminescence, HEK293T, StAR-luciferase reporter; AID 602396, 2012; inhibition, % at 3.6 µM; Nuclear receptor subfamily 5 group A member 2 (Homo sapiens), O00482; 360,000 compounds, 0.13% hits; LRH-1 transfected, 24 h;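 active = inhibition above the mean inhibition of all tested compounds plus 3 SD, cut at about 73% in these data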;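 also: 0% = DMSO wells and 100% = reporter-only cells lacking LRH-1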
SRC2 inh: inhibition of GAL4-SRC2 driven luciferase reporter, primary screen, SRC2 inhibitor project, cell-based, luminescence. inhibition, % at 9 µM. AID 651957, 2012. 370,000 compounds, 0.17% hits. Nuclear receptor coactivator 2 (Homo sapiens), Q15596. HEK293 GAL4-SRC2 luciferase reporter;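 active = inhibition above the mean inhibition of all tested compounds plus 3 SD, set per campaign, cut at about 52% in these data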;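 also: 0% = DMSO treated cells and 100% = cells given Gossypol at 36 µM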
NCOA1 inh: SRC1 coactivator transcriptional activity inhibitors, primary screen, cell-based, luminescence. inhibition, % at 3.6 µM. Nuclear receptor coactivator 1 (Homo sapiens), Q15788. 360,000 compounds, 0.12% hits. HEK293 GAL4-SRC1 luciferase reporter;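 active = inhibition above the campaign mean plus 3 SD, with each screening campaign given its own cutoff, cut at about 60% in these data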;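 also: 0% = DMSO treated cells and 100% = gossypol at 36 µM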
Gli-Sufu block: Gli-Sufu pathway antagonists, primary screen, luciferase luminescence, Sufu-KO-LIGHT cells, uHTS; Sufu-KO-LIGHT fibroblasts, Gli luciferase reporter luminescence; inhibition, % at 5 µM; 340,000 compounds, 0.74% hits; AID 588413, 2011;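 active = inhibition above about 55%, limit read from the data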;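 also: 0% = DMSO-treated cells and 100% = wells with medium but no cells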
VP16 Luc counter: Gal4-VP16 luciferase reporter inhibitors, counter-screen for COUP-TFII antagonist project, cell-based, luminescence, HEK293 | shares compounds with NR2F2 inh | inhibition, % at 8.5 µM | 2,500 compounds, 25% hits | AID 687007, 2013; in the data active = inhibition above about 13%
COUP-TFII conf: NR2F2 transcriptional activity inhibitors, confirmation, cell-based, luciferase reporter, HEK293, triplicate | shares compounds with NR2F2 inh | HEK293 NGFI-A luciferase reporter, luminescence | inhibition, % at 8.5 µM | 2,500 compounds, 45% hits | AID 687008, 2013;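 active = mean inhibition over three repeats above a set limit taken from the earlier primary screen, cut at about 38% in these data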;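 also: 100% = cells given the luciferase reporter alone without the COUP-TF2 vector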
* hit, by the source's call; x = not tested or not shown. Only some compounds are listed: those with a hit (about 1.3% of all), similar ones and a draw of the others.

SMILES	NR2F2 inh	SRC3 inh	NR5A2 inv ag	SRC2 inh	NCOA1 inh	Gli-Sufu block	VP16 Luc counter	COUP-TFII conf
CCN(CC)c1ccc(/C=N/NC(=O)c2cccc(S(=O)(=O)Nc3ccccc3OC)c2)cc1	-9	-6	24	-5	9	1	x	x
COc1cc(OC)cc(-c2cc3nc(C)c(CCC(=O)NCc4ccccc4)c(C)n3n2)c1	58*	30	35	77*	15	19	29*	47*
Clc1ccc(/C=N/N2CCN(Cc3ccccc3Cl)CC2)cc1	11	11	19	7	-11	6	x	x
CC(C)Oc1ncnc2c1[nH]c1ccccc12	38*	-12	16	2	-9	12	-53	25
COC(=O)[C@]12C[C@H](CC(=O)N3CCC(c4ccccc4)CC3)C(=O)N(CCC3=CCCCC3)C1=C[C@H](COCc1ccccc1)O[C@@H]2C	-6	x	x	4	x	x	x	x
Cc1ncccc1C(=O)N1CCCC(c2cc(C(=O)Nc3ccc(C(C)(C)C)cc3)no2)C1 (stereo not drawn)	40*	-3	19	6	-1	x	-11	-5
COC(=O)[C@]12C[C@H](CC(=O)NCCCCc3ccccc3)C(=O)N(Cc3cccc4ccccc34)C1=C[C@H](C1CCCC1)O[C@@H]2C	6	x	x	26	x	x	x	x
CC(=O)OCCN1c2ccccc2Sc2cnccc21	37*	36	-12	37	21	x	-5	12
CCN(CC)c1ccc(NS(=O)(=O)c2cn(C)c(=O)n(C)c2=O)c(C)c1	78*	-7	15	-20	-2	0	-13	-7
CC1CCN(c2ccc(-c3cccs3)nn2)CC1	45*	41	32	62*	18	10	20*	42*
N=c1c(-c2nc3ccccc3[nH]2)cc(C(=O)c2cccs2)nn1-c1ccccc1	x	1	-6	x	-2	8	x	x
Cc1cc(Br)c2nc(-c3ccc(Cl)cc3)c(Cc3cccc(Cl)c3)n2c1	-15	x	x	-39	x	x	x	x
Cc1ccc2nc(-c3ccc4c(c3)OCCO4)cn2c1	77*	39	10	70*	37	65*	54*	71*
CCCc1c(-c2ccc(OC)cc2)ncn1CCc1ccccc1OC	47*	x	x	17	x	x	-8	-6
CCc1c(C)nc2ncnn2c1NCCc1ccc(OC)c(OC)c1	23	-29	13	-9	-1	17	x	x
CS(=O)(=O)N(CC(=O)N1CCN(c2cccc(Cl)c2)CC1)C1CCCCC1	-5	14	2	19	-16	4	x	x
O=C(CCCc1nc(-c2ccc(Cl)cc2)no1)Nc1cccnc1	41*	5	17	22	9	5	0	22
OCC1COC(c2ccccc2)=N1 (stereo not drawn)	5	x	x	9	x	x	x	x
COc1ccc(NC(=O)N2CCN(c3nc(-c4cccc(OC)c4)cs3)CC2)cc1	40*	19	-5	1	3	8	-14	14
Cc1ccc(-c2noc(CCCC(=O)NC3CCCC3)n2)cc1	48*	29	19	53*	5	1	16*	15
N#CC(C#N)c1ccnc2ccccc12	40*	50	30	50	57	x	6	17
O=C(Cc1cccs1)NC1CCCCN(Cc2ccc(Cl)cc2)C1=O (stereo not drawn)	15	x	x	-42	x	x	x	x
Cc1ccccc1-c1cccc2c3c([nH]c12)[C@@H]1C[C@H]2[C@@H](C(=O)N1CC3)[C@H](C)ON2C	3	x	x	4	x	x	x	x
